AC50 and outcome data for nine molecules are collected here from PubChem BioAssay (EPA / NIEHS).

Molecules are shown by their SMILES. Results filed as inconclusive are left out. Active and inactive are the calls of the source. The calls were made as follows: active = hit-call score of the fitted dose curve at least 0.9, where 1 is the maximum; inconclusive = response in the unintended direction; inactive = score below 0.9.

As a reminder, the AC50 is the concentration at which the activity in the assay is half-maximal.

The test system of experiment [1] is zebrafish Estrogen Receptor (ESR2B), gene 317733. Description: ATG_zfER2b_XSP1: Attagene TRANS-FACTORIAL Multi-Species (XSP1) HepG2 Assay for zebrafish Estrogen Receptor (ESR2B) (AID 2283773). The method, boiled down:
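HepG2 cells transiently transfected with GAL4-UAS reporter units for chimeric zebrafish ER2b-Gal4, with 3 nM 6-alpha-fluorotestosterone present; reporter mRNA measured 24 h after dosing by RT-PCR and capillary electrophoresis, gain versus DMSO.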

The test system of experiment [2] is frog Estrogen Receptor (ESR2), gene 100174814. Nature of the experiment: ATG_frER2_XSP1: Attagene TRANS-FACTORIAL Multi-Species (XSP1) HepG2 Assay for frog Estrogen Receptor (ESR2) (AID 2283774). The method, boiled down:
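HepG2 cells transiently transfected with GAL4-UAS reporter units expressing chimeric frog ER-Gal4; 3 nM 6-alpha-fluorotestosterone present. After 24 h dosing, reporter mRNA quantified by RT-PCR and capillary electrophoresis; gain-of-signal fitted relative to DMSO.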

Experiment [3] concerns frog Estrogen Receptor (ESR1), gene 398734. Nature of the experiment: ATG_frER1_XSP1: Attagene TRANS-FACTORIAL Multi-Species (XSP1) HepG2 Assay for frog Estrogen Receptor (ESR1) (AID 2283777). The method, boiled down: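 HepG2 cells transiently transfected with frog ER–GAL4 chimera and GAL4-UAS reporter, with 3 nM 6-alpha-fluorotestosterone present; 24 h dosing, reporter mRNA quantified by RT-PCR and capillary electrophoresis, gain of signal versus DMSO.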

For experiment [4], the system named is zebrafish Estrogen Receptor (ESR2A), gene 317734. Nature of the experiment: ATG_zfER2a_XSP1: Attagene TRANS-FACTORIAL Multi-Species (XSP1) HepG2 Assay for zebrafish Estrogen Receptor (ESR2A) (AID 2283778). The method, boiled down:
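HepG2 cells transiently transfected with GAL4-UAS reporter units driven by a zebrafish ESR2A–Gal4 chimera; 24 h compound exposure with 3 nM 6-alpha-fluorotestosterone present. Reporter mRNA measured by RT-PCR with fluorescent capillary electrophoresis, fitted positive versus DMSO.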

Experiment [5] has as its target chicken Estrogen Receptor (ESR1), ESR1 (gene 396099) (UniProt P06212). Nature of the experiment: ATG_chERa_XSP1: Attagene TRANS-FACTORIAL Multi-Species (XSP1) HepG2 Assay for chicken Estrogen Receptor (ESR1) (AID 2283779). The method, boiled down: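 HepG2 cells transiently transfected with GAL4-UAS reporter units for chimeric chicken ERα-Gal4, dosed 24 h with 3 nM 6-alpha-fluorotestosterone present. Reporter mRNA by RT-PCR and capillary electrophoresis; gain-of-signal fit versus DMSO.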

Experiment [6] addresses Estrogen receptor (Homo sapiens) (UniProt P03372). Nature of the experiment: ATG_hERa_XSP1: Attagene TRANS-FACTORIAL Multi-Species (XSP1) HepG2 Assay for human Estrogen Receptor (ESR1) (AID 2283780). The method, boiled down:
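HepG2 cells transiently transfected with GAL4-UAS reporter units and chimeric NR-Gal4 constructs; 24 h after dosing, reporter mRNA quantified by RT-PCR and capillary electrophoresis. Medium contained 3 nM 6-alpha-fluorotestosterone; activity fitted as gain-of-signal versus DMSO.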

Experiment [7] concerns turtle Estrogen Receptor (ESR1), gene 101933533. Description: ATG_trERa_XSP1: Attagene TRANS-FACTORIAL Multi-Species (XSP1) HepG2 Assay for turtle Estrogen Receptor (ESR1) (AID 2283781). The method, boiled down: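 Turtle ERa as a GAL4 chimera in transiently transfected HepG2 cells; reporter mRNA quantified 24 h after dosing by RT-PCR and capillary electrophoresis. 3 nM 6-alpha-fluorotestosterone present; gain of signal versus DMSO.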

The nature of experiment [8]: ACEA_ER_AUC_viability: ACEA Biosciences xCELLigence Real-Time Cell Analysis on Estrogen Receptor Agonism for Viability (AID 2283782).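 Also: continuous compound exposure with impedance area under curve over 80 h; hit means loss of impedance signal meaning reduced cell growth or viability.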 The method, boiled down: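 T47D cells preconditioned in phenol red-free RPMI with charcoal-stripped FBS, then dosed with 8-point 1:4 series from 100 uM (up to 0.5% DMSO). Impedance monitored up to ~80 h; area-under-curve loss versus DMSO taken as viability.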

A short description of experiment [9]: ACEA_AR_agonist_AUC_viability: ACEA Biosciences xCELLigence Real-Time Cell Analysis on Androgen Receptor Agonism for Viability (AID 2283775).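 As to AC50: viability read 80 hours after compound addition.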 The method, boiled down: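 Read-out is area under the impedance curve at 80 h post-dose in 22Rv1 cells, with DMSO as baseline and signal loss taken as reduced viability. Compounds ran in duplicate from 100 uM final.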

Experiment [10] in a line: ACEA_AR_antagonist_AUC_viability: ACEA Biosciences xCELLigence Real-Time Cell Analysis on Androgen Receptor Antagonism for Viability (AID 2283776).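 Also: area under impedance growth curve at 80 h after dosing as viability; hits lower the growth signal relative to DMSO meaning cytotoxicity.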 The method, boiled down: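 22Rv1 human prostate cancer cells were seeded on electrode plates, monitored overnight, then exposed to eight 1:4 dilutions from 100 uM final. Impedance-based growth kinetics at 80 h gave an AUC viability endpoint normalized to DMSO.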

Chain of Estrogen receptor (Homo sapiens) (P03372 whole entry, looked up, the tested form may be a part): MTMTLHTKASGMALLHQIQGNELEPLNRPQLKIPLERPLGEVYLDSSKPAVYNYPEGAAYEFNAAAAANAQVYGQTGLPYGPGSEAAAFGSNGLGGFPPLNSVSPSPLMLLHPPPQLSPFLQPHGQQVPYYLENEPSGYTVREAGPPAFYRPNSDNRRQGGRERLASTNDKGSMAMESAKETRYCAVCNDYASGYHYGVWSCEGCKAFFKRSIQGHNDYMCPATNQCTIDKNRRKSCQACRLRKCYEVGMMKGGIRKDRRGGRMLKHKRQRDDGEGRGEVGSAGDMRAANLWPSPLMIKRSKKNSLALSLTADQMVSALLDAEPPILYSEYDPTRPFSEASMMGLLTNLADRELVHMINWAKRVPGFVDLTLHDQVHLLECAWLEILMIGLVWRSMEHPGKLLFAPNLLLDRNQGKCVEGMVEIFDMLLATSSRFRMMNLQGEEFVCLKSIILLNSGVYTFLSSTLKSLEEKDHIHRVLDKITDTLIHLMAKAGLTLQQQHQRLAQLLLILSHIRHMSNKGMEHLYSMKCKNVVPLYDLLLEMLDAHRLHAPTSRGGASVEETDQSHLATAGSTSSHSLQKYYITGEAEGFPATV
Chain of chicken Estrogen Receptor (ESR1), ESR1 (gene 396099) (P06212 whole entry, looked up, the tested form may be a part): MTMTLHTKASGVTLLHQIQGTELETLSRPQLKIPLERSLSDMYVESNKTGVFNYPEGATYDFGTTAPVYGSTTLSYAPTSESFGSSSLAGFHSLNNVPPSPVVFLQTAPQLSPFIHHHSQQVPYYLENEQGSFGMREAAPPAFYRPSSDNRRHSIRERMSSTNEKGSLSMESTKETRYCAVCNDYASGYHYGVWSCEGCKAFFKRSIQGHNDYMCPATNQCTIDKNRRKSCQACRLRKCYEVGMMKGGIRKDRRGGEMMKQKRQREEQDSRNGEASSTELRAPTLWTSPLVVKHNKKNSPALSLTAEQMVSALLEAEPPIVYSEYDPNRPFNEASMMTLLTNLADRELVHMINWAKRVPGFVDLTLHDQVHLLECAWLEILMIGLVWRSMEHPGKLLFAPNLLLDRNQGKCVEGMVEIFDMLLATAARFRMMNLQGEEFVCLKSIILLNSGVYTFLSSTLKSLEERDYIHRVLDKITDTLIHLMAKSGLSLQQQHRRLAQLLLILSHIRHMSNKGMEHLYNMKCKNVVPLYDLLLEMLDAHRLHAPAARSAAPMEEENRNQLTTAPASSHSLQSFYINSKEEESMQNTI

`CON(C)C(=O)Nc1ccc(Cl)c(Cl)c1`: the AC50 in experiment [1] was 35.9 µM (active); in [2] it was 29.1 µM (active); in experiment [3], 10.4 µM (active); in experiment [5] it was 27.3 µM (active); in experiment [6] it was 9.61 µM (active); in experiment [7] it was 26.7 µM (active). The outcome in [4] and in experiment [8] was inactive.

`CCCCNC(=O)OCC#CI`: the result in experiment [1] and in [4] was inactive. Also, in experiment [8], the AC50 was 5.58 µM (active).

Consider `COc1cnc(OC)n2nc(NS(=O)(=O)c3c(OCC(F)F)cccc3C(F)(F)F)nc12`, for which the molecule was called inactive in experiment [9].

As for `N#Cc1cc(Br)c(O)c(Br)c1`, the AC50 in experiment [9] was 59.6 µM (active).

In the case of `N#Cc1nn(-c2c(Cl)cc(C(F)(F)F)cc2Cl)c(N)c1S(=O)C(F)(F)F` (stereo not given), the concentration at half-maximal activity (AC50) in experiment [8] was 83.3 µM (active).

With `CC(C)C1(C)N=C(c2nc3ccccc3cc2C(=O)O)NC1=O` (stereo not given), in experiment [10], the call was inactive.

As to `Cc1c(F)c(F)c(COC(=O)C2C(/C=C(\Cl)C(F)(F)F)C2(C)C)c(F)c1F` (stereo not given), in experiment [9], the result was inactive.

With `CC(C)(C)c1ccc(CSc2cnn(C(C)(C)C)c(=O)c2Cl)cc1`, the outcome in [1], in experiment [2], in experiment [3], in [4], in experiment [5] and in experiment [6] was inactive. In addition, the outcome in experiment [7] was inactive. The AC50 in experiment [9] is 16 µM (active).

For the molecule `CCCCNC(=O)n1c(NC(=O)OC)nc2ccccc21`, the AC50 in [8] was 18.1 µM (active).
